Measured values taken from the supplement of paper PMC7156485.
± gives the standard deviation of the averaged measurements.

test system: TDF; assay: cell number relative to DMSO (% of DMSO); higher = more cells (less growth inhibition / toxicity); conditions: concentration: 10 µM; 24 h
How it was run: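 Six fields per well were imaged at ×10 after the cells were fixed in 3.7% formaldehyde and stained with a rabbit anti-H1.0 antibody, an AlexaFluor 647 secondary and DAPI. The HCC1569 and TDF cells had been plated at 800 per well in 384-well plates (RPMI, 10% FBS) and treated in triplicate with compounds at 10 µM for 24 h at 37 °C. The values are the median of replicates of H1.0 nuclear intensity or cell number, as percent of the plate control. Smoothing for positional effects was applied to HCC1569 data.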
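Further: TDF denotes transformed human dermal fibroblasts of mesenchymal origin.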

SMILES	cell number
CCC=CCC(O)C=CC=CCC=CCC=CCCCC(=O)O (stereo not given)	102
CN1CCN(C2=Nc3ccccc3Sc3ccc(Cl)cc32)CC1 [Clothiapine]	88.9
CC(O)C1C(=O)N2C(C(=O)O)=C(SCCN=CN)CC12 (stereo not given) [Imipenem]	109
O=c1cc(N2CCNCC2)oc2c(-c3ccccc3)cccc12	98.3
COc1cccc2c1C1CN(CCCCn3c(=O)[nH]c4c(sc5ncc(-c6ccccc6)nc54)c3=O)CC1CO2.Cl (stereo not given) [Fiduxosin hydrochloride]	103
CC(C)CNCc1ccc(-c2ccccc2S(=O)(=O)N2CCCC2)cc1.Cl	99.2
NC1CCCCC1N.O=C([O-])C(=O)[O-].[Pt+2] (stereo not given) [Oxaliplatin]	87.2 ± 18
C[C@@H]1CCN(C(=O)CC#N)C[C@@H]1N(C)c1ncnc2[nH]ccc12	109
CC1(C)CCC(C)(C)c2cc(C3(c4ccc(C(=O)O)cc4)OCCO3)ccc21	99
COC1C=COC2(C)Oc3c(C)c(O)c4c(O)c(cc(O)c4c3C2=O)NC(=O)C(C)=CC=CC(C)C(O)C(C)C(O)C(C)C(OC(C)=O)C1C (stereo not given)	105
CCCCCCCCC=CCCCCCCCCCCCC(=O)O [13(E)-Docosenoic acid]	108
C=CCc1ccc(O)c(OC)c1 [Eugenol]	114
CC(=O)N1CCN(C(=O)/C=C/c2ccc(Sc3ccccc3C(C)C)c([N+](=O)[O-])c2)CC1	86.4
CCn1c(=O)[nH]c2cc(Cl)c(Cl)cc21	94.4
COc1cc2c3cc1Oc1c(OC)c(OC)cc4c1C(Cc1ccc(OC(=O)c5ccc([N+](=O)[O-])cc5)c(c1)Oc1ccc(cc1)CC3N(C)CC2)N(C)CC4 (stereo not given) [E6 Berbamine]	95.2
CC1(C)C(=O)N(CCN2CCC(C(=O)c3ccc(F)cc3)CC2)c2ccccc21.Cl [LY-310,762 hydrochloride]	94.5
Cn1c(=O)c2c(ncn2C)n(C)c1=O [Caffeine]	102 ± 7.9
CNC1C(O)C(NC)C2OC3(O)C(=O)CC(C)OC3OC2C1O.Cl.Cl (stereo not given) [Spectinomycin.2HCl]	106
CN1C2CCC1CC(OC(=O)c1c[nH]c3ccccc13)C2.Cl (stereo not given) [3-Tropanyl-indole-3-carboxylate hydrochloride]	112
CCCNC(=O)NS(=O)(=O)c1ccc(Cl)cc1 [Chlorpropamide]	96.2

SMILES	cell number
Cc1ccccc1N1C(=O)c2cc(S(N)(=O)=O)c(Cl)cc2NC1C (stereo not given) [Metolazone]	110
CCCCNc1ccc(C(=O)OCCN(C)C)cc1.Cl [Tetracaine hydrochloride]	101
CCN(CC)C(=S)SSC(=S)N(CC)CC [Tetraethylthiuram disulfide]	54
Nn1nnc2ccccc21 [1-Aminobenzotriazole]	107
CN(C)NN=C1N=CN=C1C(N)=O [Dacarbazine]	102
COc1ccc(S(=O)(=O)Nc2nc(-c3cccc([N+](=O)[O-])c3)cs2)cc1OC	92.4
C#Cc1cccc(Nc2ncnc3cc(OCCOC)c(OCCOC)cc23)c1 [Erlotinib]	94.5 ± 3.9
C[C@H](O)[C@H](O)[C@H]1CNc2[nH]c(N)nc(=O)c2N1.Cl.Cl	97.2
CC(C)n1cnc2c(NCc3ccccc3)nc(NCCCO)nc21 [Bohemine]	87.5
COc1ccc(CC2c3cc(OC)c(OC)cc3CC[N+]2(C)CCC(=O)OCCCCCOC(=O)CC[N+]2(C)CCc3cc(OC)c(OC)cc3C2Cc2ccc(OC)c(OC)c2)cc1OC.O=S(=O)([O-])c1ccccc1.O=S(=O)([O-])c1ccccc1 (stereo not given) [Atracurium besylate]	103
O=c1c(-c2ccc(O)cc2)coc2cc(OC3OC(CO)C(O)C(O)C3O)cc(O)c12 (stereo not given) [Genistin]	104
OCc1c[nH]c2ccccc12 [Indole-3-carbinol]	109
O=c1[nH]c(=O)n(C2CC(O)C(CO)O2)cc1F (stereo not given) [Floxuridine]	61.1
CC(=O)NC1C(N=C(N)N)C=C(C(=O)O)OC1C(O)C(O)CO (stereo not given)	115
O=C(O)c1cc(N(Cc2ccccc2O)Cc2ccccc2O)ccc1O [Lavendustin B]	95.2
C=CC1CN2CCC1CC2C(O)c1ccnc2ccc(OC)cc12.C=CC1CN2CCC1CC2C(O)c1ccnc2ccc(OC)cc12.O=S(=O)(O)O (stereo not given) [Quinine sulfate]	97.8
CC1(NCC(O)COc2cccc3[nH]ccc23)CCC(C(C)(C)NC(=O)CBr)CC1 (stereo not given) [Pindobind-5HT1A]	10.4
CCC=CCC=CCC=CCC=CCC=CCCCC(=O)O	102
CCN1CCCC1CNC(=O)c1c(O)c(Cl)cc(Cl)c1OC (stereo not drawn) [S(-)-Raclopride]	97.5
COC1=C(OC)C(=O)c2ccccc2C1=O [2,3-Dimethoxy-1,4-naphthoquinone]	36.2
